The values that follow come from PubChem BioAssay (NCI).

The nature of experiment [1]: NCI Yeast Anticancer Drug Screen. Data for the rad50 strain (AID 155).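 Further: 0% = growth of vehicle-only cultures of the same strain.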 Conditions: S. cerevisiae rad50 strain growth inhibition; at 50.0 µM; active compounds read high. The method, boiled down:
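Yeast carrying a defined DNA repair defect were exposed to test compounds, and growth was compared with vehicle-treated controls to give percent inhibition.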

The nature of experiment [2]: NCI Yeast Anticancer Drug Screen. Data for the mec2-1 strain (AID 157). Conditions: S. cerevisiae mec2-1 strain, at 50.0 µM, active compounds read high. Put shortly:
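Test agents were screened against the mec2-1 yeast strain, with defined DNA repair or cell cycle alteration. Growth was scored as inhibition against vehicle-only controls.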

The nature of experiment [3]: NCI Yeast Anticancer Drug Screen. Data for the sgs1 mgt1 strain (AID 161).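 Further: 0% = growth of cultures given vehicle only.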 Conditions: S. cerevisiae sgs1 mgt1 strain, at 50.0 µM, active compounds read high. Put shortly: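 Genetically altered yeast, compound exposure, growth inhibition relative to vehicle.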
Experiment [4] can be described thus: NCI Yeast Anticancer Drug Screen. Data for the cln2 rad14 strain (AID 165).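 Further: 0% = growth equal to vehicle treated cultures.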 Conditions: S. cerevisiae cln2 rad14 strain, at 50.0 µM, active compounds read high. Put shortly: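 Growth of compound-exposed yeast (cln2 rad14 genotype) measured and expressed as inhibition relative to vehicle.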
Experiment [5] is described as follows: NCI Yeast Anticancer Drug Screen. Data for the bub3 strain (AID 167). Conditions: S. cerevisiae bub3 mutant strain, at 50.0 µM, active compounds read high. Put shortly:
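Compounds were applied to a genetically altered yeast strain carrying a cell-cycle control defect. Growth inhibition was scored against vehicle-treated controls.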

The nature of experiment [6]: NCI Yeast Anticancer Drug Screen. Data for the mlh1 rad18 strain (AID 175). Particulars: S. cerevisiae mlh1 rad18 strain growth inhibition; at 50.0 µM; active compounds read high. Put shortly: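 In this whole-cell yeast screen, a strain with altered DNA damage repair is challenged with compound, and its growth is measured against matched vehicle-treated controls.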

The panel holds about 79,000 compounds, 15% with a hit somewhere; the sample as a whole holds those more often. Values without a mark were called inactive. Activity calls are given as the source filed them. No stated cut-off is given here; in the data, active means growth inhibition above about 70%; inactive means the rest.

Turning to `CC(C)(C)CC(C)(C)c1cc2c(O)c(c1)Cc1cc(C(C)(C)CC(C)(C)C)cc(c1O)Cc1cc(C(C)(C)CC(C)(C)C)cc(c1O)Cc1cc(C(C)(C)CC(C)(C)C)cc(c1O)Cc1cc(C(C)(C)CC(C)(C)C)cc(c1O)Cc1cc(C(C)(C)CC(C)(C)C)cc(c1O)C2`, the growth inhibition in experiment [1] is 7.4%; in experiment [2], 3.05%; in experiment [3] it was 18.4%; in experiment [4] it was 18.9%; in experiment [5], 4.95%; in experiment [6], 9.55%.
For `c1ccc(-c2cc(CNc3nc4ccccc4s3)on2)cc1`, the growth inhibition in experiment [1] is 19.9%; in experiment [2] it was 10.7%; in experiment [3], 9.1%; in experiment [4], 5.45%; in experiment [6] it was 9.75%.
In the same order, the values of `CCOc1ccc(NC(C)=O)c([N+](=O)[O-])c1` are -7.05%, -1.25%, 21%, 9.45% and 2.55%.
In the same order, the values of `COc1ccc(C(=O)/C=C/c2ccc(OCC(=O)O)cc2)cc1` are 22.6%, 12.3%, 18.1%, 21.8% and 42.8%.
In the same order, the values of `C#CC(C)OC(=O)Nc1ccccc1` (stereo unspecified) are 28.6%, -22.2%, 3.4%, -3.95% and -8.3%.
Take `CC(=O)c1cccc(NC(=O)C(=O)C(C(=O)NN)c2ccccc2)c1` (stereo unspecified): the growth inhibition in experiment [1] is 11.4%; in experiment [2] it was 11.1%; in experiment [3], -5.2%; in experiment [4], 4.2%; in experiment [6], 15.9%.
In the same order, the values of `COC(=O)c1nc(N)[nH]c(=O)c1-c1ccc(Cl)cc1` are -9.5%, -21.9%, -10.9%, 14.8% and -47.8%.
In the same order, the values of `O=[n+]1c2c(n([O-])c3cc(Cl)c(Cl)cc31)CCCC2` are 11.8%, 11.2%, 17.5%, -2% and 4.9%.
In the same order, the values of `CN(Cc1ccccc1)c1ccccn1` are -12.9%, -21.8%, -18.9%, -2.05% and 8.85%.
Take `COc1ccc(N)c(C(=O)CCNC(C)=O)c1`: the growth inhibition in experiment [1] is -23.2%; in experiment [2] it was -9.7%; in experiment [3], -21.2%; in experiment [4] it was -7.05%; in experiment [6], -25.4%.
Consider `CCOC(C)=C(C#N)C#N`, for which the growth inhibition in experiment [1] was 8.9%; in experiment [2], -9.4%; in experiment [3], 8.95%; in experiment [4], -7.85%; in experiment [5], -10.2%; in experiment [6] it was 4.9%.
As to `O=C1CCCC/C1=C/c1ccccc1`, the growth inhibition in experiment [1] is 6%; in experiment [2], 18.9%; in experiment [3], -3.3%; in experiment [4] it was -19.1%; in experiment [6], 8.05%.
As to `O=C(OC(=O)c1cccc2ccccc12)c1cccc2ccccc12`, the growth inhibition was -5.15% in experiment [1]; -7.75% in experiment [2]; 2.3% in experiment [3]; 43.3% in experiment [4]; 12% in experiment [5]; 13.2% in experiment [6].
`CCOC(=O)NCS(=O)(=O)N1CCOCC1`: the growth inhibition in experiment [1] was 25.6%; in experiment [2], 9.25%; in experiment [3], 8%; in experiment [4], 19.6%; in experiment [6], 9.7%.
As for `CC1=C(C(=O)NNC(=O)c2ccccc2O)CC(C(=O)NNC(=O)c2ccccc2O)=C(C)N1`, the growth inhibition in experiment [1] is 45.5%; in experiment [2], 40.5%; in experiment [3] it was 10.5%; in experiment [4] it was 17.2%; in experiment [6] it was 32.4%.
Consider `CN(C)C(=S)/N=c1\ss/c(=N\C(=S)N(C)C)n1C1CCCCC1`, for which the growth inhibition in experiment [1] is 15%; in experiment [2], 9.35%; in experiment [3], 13.4%; in experiment [4] it was -23.1%; in experiment [6], 22.2%.
Consider `COc1cc(CCCCC(=O)O)ccc1OC(=O)c1ccccc1`, for which the growth inhibition is -15.6% in experiment [1]; -4.85% in experiment [2]; 1.85% in experiment [3]; 2.05% in experiment [4]; -5.1% in experiment [6].
In the same order, the values of `CC(=O)NCc1cccc([N+](=O)[O-])c1` are 18.4%, -12.9%, 27.3%, 2.45% and 13.2%.
As to `O=C(c1ccccc1)C12CCCC(CC1)C2` (stereo unspecified), the growth inhibition in experiment [1] is 0.15%; in experiment [2], -19.9%; in experiment [3], -2.2%; in experiment [4] it was -37.5%; in experiment [6], 0.65%.
As for `NCCNC(=O)Cc1cccc2ccccc12`, the growth inhibition is -21.1% in experiment [1]; -48% in experiment [2]; -5.15% in experiment [3]; 3.6% in experiment [4]; -36.5% in experiment [5]; -3.05% in experiment [6].
For `Cc1[nH]nc2c(=O)n(N)nnc12`, the growth inhibition in experiment [1] was 18.4%; in experiment [2], 7.3%; in experiment [3], 0.35%; in experiment [4], -16.9%; in experiment [5], -15.8%; in experiment [6], 26.4%.
`COC(=O)NCc1nc2cc3c[nH][nH]c3cc2n1`: the growth inhibition in experiment [1] was -8.15%; in experiment [2], 0.05%; in experiment [3], 14.9%; in experiment [4], -16%; in experiment [5], 11.6%; in experiment [6], 11.2%.
In the case of `Cc1cccc([B-]23OCC[N+]2(CNC(=O)c2ccccc2O)CCO3)c1` (stereo unspecified), the growth inhibition in experiment [1] was -21.6%; in experiment [2], -19.8%; in experiment [3] it was -7.5%; in experiment [4] it was -11.6%; in experiment [6] it was -16.8%.
In the same order, the values of `OC1(c2cccc(C(F)(F)F)c2)CCNCC1` are -21.8%, -13.5%, -7.4%, -6.9% and -8.3%.
With `O=C(CC(c1ccccc1)N1CCCCC1)OC(c1ccccc1)c1ccc(Br)cc1` (stereo unspecified), the growth inhibition in experiment [1] is 12.9%; in experiment [2] it was 4.05%; in experiment [3] it was 11.6%; in experiment [4] it was 7.95%; in experiment [6], 2.8%.
In the same order, the values of `CCSc1n[nH]c(=O)nc1NN` are -0.35%, -3.85%, -28.4%, -60% and -2.75%.
In the same order, the values of `C=C(C)C#CCN(CCO)C(C)C` are -7.45%, -30.3%, -12.9%, 9.2% and 4.75%.
In the same order, the values of `C/C(=N\N)c1ccc(-c2ccccc2)cc1` are 10.6%, 8.9%, 6.45%, -32.8% and -5.4%.
With `O=C(O)c1ccc2c([N+](=O)[O-])cccc2n1`, the growth inhibition in experiment [1] was 33.5%; in experiment [2], 19.2%; in experiment [3], 14.3%; in experiment [4] it was -44%; in experiment [6], 19.9%.
In the same order, the values of `CCOc1nc(SCC)nc2c1cnn2-c1ccccc1` are -8.45%, -26.4%, -9.9%, -15.8% and -19.5%.
For the molecule `CC(C)(CCC(C)(C)c1ccccc1)c1ccccc1`, the growth inhibition in experiment [1] is -2.7%; in experiment [2], -35.7%; in experiment [3] it was -9.2%; in experiment [4], -9.75%; in experiment [6], -8.25%.
In the same order, the values of `O=c1c2ccccc2c(=O)n2n1C1CCC2C1` are 7.05%, -0.55%, -7.9%, -3.75% and -6.15%.
In the same order, the values of `COc1ccc(C(c2ccc(N(Cc3ccccc3)Cc3ccccc3)cc2NC(C)=O)c2ccc(N(Cc3ccccc3)Cc3ccccc3)cc2NC(C)=O)cc1OC` are 5.75%, -5.25%, -19.9%, -8.55% and 26.7%.
In the same order, the values of `O=C(Oc1ccccc1)C(Cc1ccccc1)NC(=O)C(F)(F)F` (stereo unspecified) are 4.6%, 7.7%, -4.8%, 1.5% and -37.4%.
On to `[Cl][Ce]([Cl])[Cl]`, for which the growth inhibition is 28.1% in experiment [1]; 14.2% in experiment [2]; 24.9% in experiment [3]; 16.4% in experiment [4]; 15.6% in experiment [6].
On to `CCNCc1cc(Nc2cc(C)nc(/N=C(\N)Nc3ccc(Cl)c(Cl)c3)n2)ccc1OC`, for which the growth inhibition in experiment [1] was 98.8% (active); in experiment [2], 99% (active); in experiment [3], 99.3% (active); in experiment [4], 97.5% (active); in experiment [6] it was 98.4% (active).
In the same order, the values of `C[N+](C)(CCOc1ccccc1)Cc1ccccc1` are 55%, 25.8%, 39.3%, 26.8% and 31.5%.
In the same order, the values of `COc1cc(C(=O)NOCc2cccc(C(F)(F)F)c2)cc(OC)c1OC` are 39.8%, -11.2%, 15.9%, -14.8% and 6.25%.
